# Experimental data: the supplement of paper PMC10849652
# Of roughly 8,800 targets only a part is listed; those with a hit were picked by preference. About 0.5% of all pairs of compound and target were hits. A number with no mark means an inactive call.
# Key:
# Assay in all cases: log2 fold change, soluble protein after heating vs DMSO (PISA); higher = thermal stabilisation; K562 lysate, 10 uM; active = over 0.2 and 3.5 SD of the protein, either way, in both replicates (recomputed)
# [1] = compound: CCCS(=O)(=O)Nc1ccc(F)c(C(=O)c2c[nH]c3ncc(Cl)cc23)c1F
# How it was run: (§1)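 Log-two fold change in thermal stability relative to solvent controls is reported from duplicates. For each sample, crude K562 extract from dounce-homogenised pellets in PBS pH 7.4 with 1 mM MgCl2, at 1 mg/mL protein, was treated with 10 μM compound for 30 min. Aliquots heated for 3 min across 48°C-58°C were pooled, brought to 0.5% NP-40 at 4°C and cleared at 21,000xg for 90 min. The supernatant was quantified by TMTpro 16plex LC-MS/MS with channel sums equalised.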
# barasertib = compound: CCN(CCCOc1ccc2c(Nc3cc(CC(=O)Nc4cccc(F)c4)[nH]n3)ncnc2c1)CCOP(=O)(O)O [barasertib]
# How it was run: as §1
# [2] = compound: CC[C@@H]1C(=O)N(C)c2cnc(Nc3ccc(C(=O)NC4CCN(C)CC4)cc3OC)nc2N1C1CCCC1
# How it was run: as §1
# volasertib = compound: CC[C@@H]1C(=O)N(C)c2cnc(Nc3ccc(C(=O)N[C@H]4CC[C@H](N5CCN(CC6CC6)CC5)CC4)cc3OC)nc2N1C(C)C [volasertib]
# How it was run: as §1
# [3] = compound: CCn1c(C(=O)N(C2CC2)C2CC2)cc2c3c(ncn3C)c(Nc3cc(C)n(C)n3)nc21
# How it was run: as §1
# [4] = compound: CCn1cc(-c2ccnc3[nH]c(-c4cccc(CN(C)C)c4)cc23)c(-c2ccc(NC(=O)N(C)C)cc2)n1
# How it was run: as §1
# [5] = compound: CN1CCC(CNc2ccc3ncc(-c4cccc(OC(F)(F)F)c4)n3n2)CC1
# How it was run: as §1
# saracatinib = compound: CN1CCN(CCOc2cc(OC3CCOCC3)c3c(Nc4c(Cl)ccc5c4OCO5)ncnc3c2)CC1 [saracatinib]
# How it was run: as §1
# sotrastaurin = compound: CN1CCN(c2nc(C3=C(c4c[nH]c5ccccc45)C(=O)NC3=O)c3ccccc3n2)CC1 [sotrastaurin]
# How it was run: as §1
# vemurafenib = compound: CCCS(=O)(=O)Nc1ccc(F)c(C(=O)c2c[nH]c3ncc(-c4ccc(Cl)cc4)cc23)c1F [vemurafenib]
# How it was run: as §1
# Sequence of UniProt Q9NRW4 (Q9NRW4 whole entry, looked up): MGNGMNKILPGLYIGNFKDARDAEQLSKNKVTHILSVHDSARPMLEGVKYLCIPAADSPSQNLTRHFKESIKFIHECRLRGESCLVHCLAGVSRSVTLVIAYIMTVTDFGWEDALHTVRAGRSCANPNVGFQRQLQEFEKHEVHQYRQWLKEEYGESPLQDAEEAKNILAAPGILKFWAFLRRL
# Sequence of UniProt P02774 (P02774 whole entry, looked up): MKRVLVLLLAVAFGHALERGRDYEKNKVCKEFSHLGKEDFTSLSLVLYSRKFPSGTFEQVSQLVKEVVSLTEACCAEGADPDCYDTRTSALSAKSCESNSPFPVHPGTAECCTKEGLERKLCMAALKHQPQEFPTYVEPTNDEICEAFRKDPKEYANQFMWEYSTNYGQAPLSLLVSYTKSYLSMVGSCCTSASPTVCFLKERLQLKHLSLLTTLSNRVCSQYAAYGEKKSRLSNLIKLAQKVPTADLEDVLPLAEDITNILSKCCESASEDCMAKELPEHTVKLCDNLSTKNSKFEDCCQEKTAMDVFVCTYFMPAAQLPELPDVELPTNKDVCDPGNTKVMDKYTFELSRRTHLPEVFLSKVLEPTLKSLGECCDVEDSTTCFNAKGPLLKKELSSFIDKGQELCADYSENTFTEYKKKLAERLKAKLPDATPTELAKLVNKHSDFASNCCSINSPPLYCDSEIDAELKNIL
# Sequence of UniProt Q96PY5 (Q96PY5 whole entry, looked up): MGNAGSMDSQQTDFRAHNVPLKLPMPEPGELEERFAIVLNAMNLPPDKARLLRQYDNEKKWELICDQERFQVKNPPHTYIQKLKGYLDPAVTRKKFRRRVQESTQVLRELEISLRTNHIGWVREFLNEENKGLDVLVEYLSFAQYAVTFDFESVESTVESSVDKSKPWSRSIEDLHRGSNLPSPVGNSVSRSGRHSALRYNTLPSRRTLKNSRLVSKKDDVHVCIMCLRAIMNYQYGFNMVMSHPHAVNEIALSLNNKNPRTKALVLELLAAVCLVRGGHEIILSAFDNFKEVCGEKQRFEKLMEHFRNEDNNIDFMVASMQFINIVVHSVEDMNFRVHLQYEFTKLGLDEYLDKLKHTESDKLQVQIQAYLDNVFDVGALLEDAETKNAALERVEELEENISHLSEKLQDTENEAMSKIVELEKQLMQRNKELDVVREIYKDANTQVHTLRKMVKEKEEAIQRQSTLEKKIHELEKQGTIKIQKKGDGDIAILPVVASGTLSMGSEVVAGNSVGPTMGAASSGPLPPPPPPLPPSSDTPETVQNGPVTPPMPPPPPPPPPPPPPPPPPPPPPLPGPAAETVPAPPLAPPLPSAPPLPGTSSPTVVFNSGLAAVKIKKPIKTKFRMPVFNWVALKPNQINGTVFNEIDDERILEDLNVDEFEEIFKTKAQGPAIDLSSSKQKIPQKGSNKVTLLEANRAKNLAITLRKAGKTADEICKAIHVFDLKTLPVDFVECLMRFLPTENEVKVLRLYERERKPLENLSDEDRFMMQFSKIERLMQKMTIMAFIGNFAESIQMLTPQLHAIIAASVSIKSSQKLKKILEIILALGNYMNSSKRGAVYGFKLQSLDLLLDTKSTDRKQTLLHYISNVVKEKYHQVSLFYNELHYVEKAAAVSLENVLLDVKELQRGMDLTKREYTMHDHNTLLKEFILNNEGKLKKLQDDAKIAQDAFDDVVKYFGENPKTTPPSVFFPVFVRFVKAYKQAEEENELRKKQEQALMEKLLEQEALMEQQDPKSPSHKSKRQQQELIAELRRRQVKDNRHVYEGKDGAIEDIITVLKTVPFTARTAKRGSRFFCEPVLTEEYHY
# Sequence of UniProt Q6IPR1 (Q6IPR1 whole entry, looked up): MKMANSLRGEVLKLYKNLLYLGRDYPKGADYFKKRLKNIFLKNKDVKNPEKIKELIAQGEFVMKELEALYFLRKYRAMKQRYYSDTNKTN
# Sequence of UniProt Q9Y2H6 (Q9Y2H6 whole entry, looked up): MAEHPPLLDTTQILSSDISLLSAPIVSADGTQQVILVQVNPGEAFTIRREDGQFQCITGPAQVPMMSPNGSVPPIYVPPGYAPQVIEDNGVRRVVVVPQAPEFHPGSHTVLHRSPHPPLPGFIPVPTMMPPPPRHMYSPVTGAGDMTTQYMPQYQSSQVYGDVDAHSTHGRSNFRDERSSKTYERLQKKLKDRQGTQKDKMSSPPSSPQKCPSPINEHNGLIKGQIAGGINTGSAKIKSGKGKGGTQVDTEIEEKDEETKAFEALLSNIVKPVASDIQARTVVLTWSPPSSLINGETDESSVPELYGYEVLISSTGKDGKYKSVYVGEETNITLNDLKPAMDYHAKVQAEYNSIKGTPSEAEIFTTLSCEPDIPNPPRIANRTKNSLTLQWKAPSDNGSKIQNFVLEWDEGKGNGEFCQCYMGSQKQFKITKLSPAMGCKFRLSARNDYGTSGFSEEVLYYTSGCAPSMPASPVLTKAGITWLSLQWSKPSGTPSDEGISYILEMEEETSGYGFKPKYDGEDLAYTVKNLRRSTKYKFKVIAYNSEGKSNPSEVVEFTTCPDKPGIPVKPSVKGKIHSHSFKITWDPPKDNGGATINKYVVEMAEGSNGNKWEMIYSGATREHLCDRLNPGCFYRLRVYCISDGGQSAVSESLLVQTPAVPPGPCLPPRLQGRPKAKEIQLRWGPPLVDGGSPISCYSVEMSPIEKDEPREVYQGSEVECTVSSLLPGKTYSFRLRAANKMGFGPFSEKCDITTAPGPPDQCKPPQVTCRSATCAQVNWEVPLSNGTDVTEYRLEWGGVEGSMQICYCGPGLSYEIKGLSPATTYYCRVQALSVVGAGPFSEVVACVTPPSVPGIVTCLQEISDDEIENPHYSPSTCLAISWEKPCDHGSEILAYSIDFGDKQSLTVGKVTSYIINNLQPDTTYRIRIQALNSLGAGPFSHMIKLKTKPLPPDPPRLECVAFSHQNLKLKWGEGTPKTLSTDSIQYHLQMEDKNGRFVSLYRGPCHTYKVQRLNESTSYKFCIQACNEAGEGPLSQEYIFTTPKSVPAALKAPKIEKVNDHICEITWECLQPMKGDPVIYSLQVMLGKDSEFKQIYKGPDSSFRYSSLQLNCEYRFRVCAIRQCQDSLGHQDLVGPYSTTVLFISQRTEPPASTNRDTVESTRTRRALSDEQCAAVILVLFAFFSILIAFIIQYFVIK
# Sequence of UniProt Q96PZ2 (Q96PZ2 whole entry, looked up): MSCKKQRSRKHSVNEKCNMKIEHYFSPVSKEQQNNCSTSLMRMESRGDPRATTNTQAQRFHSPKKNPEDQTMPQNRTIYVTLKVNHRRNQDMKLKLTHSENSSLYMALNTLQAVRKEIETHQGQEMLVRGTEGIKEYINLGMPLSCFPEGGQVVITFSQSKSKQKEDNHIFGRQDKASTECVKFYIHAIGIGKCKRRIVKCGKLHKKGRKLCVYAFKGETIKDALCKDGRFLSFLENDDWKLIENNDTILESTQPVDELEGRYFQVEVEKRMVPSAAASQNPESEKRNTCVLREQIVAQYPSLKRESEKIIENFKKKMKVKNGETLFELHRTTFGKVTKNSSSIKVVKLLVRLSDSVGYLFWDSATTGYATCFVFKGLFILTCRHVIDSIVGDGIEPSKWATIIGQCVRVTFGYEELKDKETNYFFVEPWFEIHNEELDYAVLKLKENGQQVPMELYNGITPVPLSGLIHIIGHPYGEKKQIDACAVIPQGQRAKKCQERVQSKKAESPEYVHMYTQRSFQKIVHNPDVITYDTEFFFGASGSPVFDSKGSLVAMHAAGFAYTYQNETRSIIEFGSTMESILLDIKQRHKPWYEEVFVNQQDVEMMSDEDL
# Sequence of UniProt Q9H8W3 (Q9H8W3 whole entry, looked up): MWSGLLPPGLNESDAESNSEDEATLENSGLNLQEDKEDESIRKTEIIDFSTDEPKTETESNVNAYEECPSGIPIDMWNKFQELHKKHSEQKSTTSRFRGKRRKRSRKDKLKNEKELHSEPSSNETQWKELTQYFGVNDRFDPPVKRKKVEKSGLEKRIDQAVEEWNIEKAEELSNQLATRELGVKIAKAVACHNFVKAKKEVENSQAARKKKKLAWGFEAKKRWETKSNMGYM
# Sequence of UniProt Q9Y6B2 (Q9Y6B2 whole entry, looked up): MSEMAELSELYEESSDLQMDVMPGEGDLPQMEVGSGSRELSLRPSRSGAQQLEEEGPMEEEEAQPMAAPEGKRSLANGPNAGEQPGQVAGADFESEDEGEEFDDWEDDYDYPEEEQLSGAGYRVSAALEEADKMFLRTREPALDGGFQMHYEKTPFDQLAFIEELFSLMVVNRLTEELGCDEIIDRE
# Sequence of UniProt P28676 (P28676 whole entry, looked up): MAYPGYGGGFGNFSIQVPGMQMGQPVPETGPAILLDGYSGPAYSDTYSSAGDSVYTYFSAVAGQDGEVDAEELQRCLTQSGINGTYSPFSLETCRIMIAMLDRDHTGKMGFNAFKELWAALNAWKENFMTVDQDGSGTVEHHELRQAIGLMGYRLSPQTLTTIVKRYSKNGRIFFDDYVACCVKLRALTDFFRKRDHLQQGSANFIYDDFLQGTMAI
# Sequence of UniProt Q9NZC3 (Q9NZC3 whole entry, looked up): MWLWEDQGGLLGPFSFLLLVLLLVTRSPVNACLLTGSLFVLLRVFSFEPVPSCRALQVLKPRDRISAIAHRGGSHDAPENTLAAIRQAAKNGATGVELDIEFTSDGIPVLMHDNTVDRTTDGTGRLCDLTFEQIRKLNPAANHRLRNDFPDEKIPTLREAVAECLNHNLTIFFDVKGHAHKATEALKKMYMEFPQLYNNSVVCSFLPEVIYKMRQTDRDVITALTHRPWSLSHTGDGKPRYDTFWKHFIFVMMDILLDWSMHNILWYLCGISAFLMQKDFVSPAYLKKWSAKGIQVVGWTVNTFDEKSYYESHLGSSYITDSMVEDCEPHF
# Sequence of UniProt Q9UET6 (Q9UET6 whole entry, looked up): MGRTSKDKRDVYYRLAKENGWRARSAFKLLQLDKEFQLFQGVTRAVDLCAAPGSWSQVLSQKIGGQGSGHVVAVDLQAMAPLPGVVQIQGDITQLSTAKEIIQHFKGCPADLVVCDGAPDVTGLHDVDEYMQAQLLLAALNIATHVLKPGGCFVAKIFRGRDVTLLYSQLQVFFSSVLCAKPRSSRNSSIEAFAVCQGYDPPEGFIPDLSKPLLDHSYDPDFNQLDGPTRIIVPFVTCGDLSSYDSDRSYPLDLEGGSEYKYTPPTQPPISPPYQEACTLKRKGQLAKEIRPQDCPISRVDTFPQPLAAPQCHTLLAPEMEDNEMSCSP
Target,log2 fold change [1],log2 fold change (barasertib),log2 fold change [2],log2 fold change (volasertib),log2 fold change [3],log2 fold change [4],log2 fold change [5],log2 fold change (saracatinib),log2 fold change (sotrastaurin),log2 fold change (vemurafenib)
EPS8L2 (UniProt Q9H6S3),0,-0.049,0.022,0.023,-0.034,-0.196,0.056,0.045,-0.049,–
FAM53B (UniProt Q14153),–,0.009,0.071,–,0.059,-0.096,0.13,0.096,-0.149,0.046
ELAVL4 (UniProt P26378),0.035,–,-0.119,-0.038,0.054,-0.006,0.029,-0.052,0,-0.045
DYRK1A isoform 2 (UniProt Q13627),–,0.006,–,–,0.308,0.085,0.221,–,0.033,–
FTSJ1 isoform 2 (UniProt Q9UET6),0.021,–,-0.024,0.013,–,-0.019,0.047,–,–,-0.164
DUSP22 isoform 2 (UniProt Q9NRW4),-0.109,-0.016,–,0.006,-0.033,-0.125,0.052,0.009,–,0.134
GAPVD1 (UniProt Q14C86),0.116,0.078,–,-0.305,–,–,–,–,–,–
EHHADH (UniProt Q08426),0.082,-0.066,0.117,-0.108,-0.037,0.055,-0.037,0.091,-0.044,–
FAM111A (UniProt Q96PZ2),0.432 (active),–,-0.34,-0.045,0.112,–,–,0.055,-0.016,-0.02
EID1 (UniProt Q9Y6B2),–,–,0.015,–,0.001,-0.073,0.002,-0.157,–,–
GART (UniProt C9JZG2),-0.014,0.086,-0.021,0.06,-0.043,0.135,0.085,–,0.09,–
DTL (UniProt Q9NZJ0),–,0.044,–,–,0.02,0.065,-0.034,-0.1,-0.03,-0.007
GCA (UniProt P28676),0.124,–,–,-0.048,–,-0.139,0.168,–,–,–
EIF2AK3 (UniProt Q9NZJ5),-0.216,–,–,0.231,0.119,-0.063,-0.199,0.01,–,–
EXO5 (UniProt Q9H790),–,0.111,–,–,-0.022,–,–,–,0.128,–
ETFRF1 (UniProt Q6IPR1),-0.003,0.012,–,-0.03,0,-0.005,-0.03,-0.01,-0.002,0.084
EIF3I (UniProt Q5TFK1),0.147,–,–,-0.112,–,-0.048,0.044,–,–,–
GC isoform 3 (UniProt P02774),–,–,0.022,–,-0.27,0.146,-0.12,-0.02,0.043,-0.008
"EIF2B5, A0A3B3ITK8",-0.071,–,–,0.081,–,–,–,–,–,–
GDE1 (UniProt Q9NZC3),0.038,0.108,0.107,0.092,0.005,1.04 (active),-0.455 (active),0.035,-0.064,–
ERG28 (UniProt Q9UKR5),-0.012,0.065,0.179,0.048,–,0.541,-0.497 (active),0.1,–,–
FAM204A (UniProt Q9H8W3),–,–,–,–,0.059,0.273,-0.614 (active),–,-0.083,-0.003
EPN2 (UniProt I3L356),0.212,-0.106,–,-0.026,–,-0.277,0.075,–,–,–
FMNL2 isoform 3 (UniProt Q96PY5),0.022,–,–,-0.013,-0.103,–,–,0.04,0.08,–
FNDC3A (UniProt Q9Y2H6),–,–,–,–,0.044,-0.451,0.138,–,-0.113,–
"FBRSL1, A0A3B3IRR3",–,0.055,0.069,–,0.085,0,-0.061,-0.028,-0.039,0.132
